Shown are actives, neighbours in structure and some others; about 7.6% of the full set was active somewhere.
Cy5 interf NS3h: counter-screen for HCV NS3 helicase inhibitors: fluorescence interference; Cy5-dT15 DNA with NS3h; actives lie on both sides; signal over control mean, under 1 quenches; fluorescence interference ratio at 100 µM; hit rate 6% among 16,000; AID 720488;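 active = compound fluorescence over control fluorescence at most 0.8, a quencher, or at least a set upper limit, an enhancer; inactive = ratio between 0.8 and the set upper limit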
NS3h inh CB: blocks HCV NS3 helicase binding to DNA; NS3h Cy5-dT15 DNA binding, fluorescence polarization; inhibition, % at 100 µM; hit rate 1.6% among 16,000;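 active = inhibition above the average over every tested compound plus 3 SD, cut at about 40% in these data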
Each line names hits and unclear results; the compound was inactive in the other large screens.

O=[N+]([O-])c1cccc(C2=Nc3ccc([N+](=O)[O-])cc3ON2)c1	Cy5 interf NS3h 0.74
Cc1ccc(NC(=O)C2C(c3ccccc3)=C2c2ccccc2)c(C)c1	none
CN1C(=O)/C(=C\c2cc(Cl)c(O)c(Cl)c2)SC1=S	none
NS(=O)(=O)c1ccc(NC(=O)CN2C(=O)C(=O)N(c3ccccc3)C2=O)cc1	none
CC1=C(C(=O)Nc2ccc(C)cc2)C(c2ccc(C(C)C)cc2)NC(=S)N1 (configuration not stated)	none
COc1ccc(CCNC(=O)C(=O)Nc2ccccc2C)cc1	none
CCOC(=O)c1c(-c2ccc(C)cc2)csc1NC(=O)c1ccccc1F	none
COc1ccc(-n2c(C)ccc2C)c(N)c1	none
Cc1cc(/C=C2\C(=O)NC(=O)N(c3cccc(Br)c3)C2=O)c(C)n1-c1cccnc1	none
CCOC(=O)Cc1csc(NC(=O)COc2ccc(-c3ccccc3)cc2)n1	Cy5 interf NS3h 0.78
C=CCN1C(=O)/C(=C\c2ccc(OC(=O)c3ccc([N+](=O)[O-])cc3)c(OC)c2)SC1=S	none
Cc1cc(Cl)ccc1OCC(=O)Nc1ccc(Br)cn1	Cy5 interf NS3h 0.76
CC(C)=CCC/C(C)=C/CC(C)(C)C1OCCC(C)O1 (configuration not stated)	none
CCOc1ccc(/C=C2\C(=O)NC(=O)N(c3ccc(C)cc3)C2=O)cc1Cl	NS3h inh CB 41
O=C(Cc1ccc(F)cc1)Nc1ccc(Cl)cc1Cl	none
C=CCNC(=S)NC(=O)/C=C/c1ccccc1	none
CCOC(=O)c1ccccc1NC(=O)C1CN(S(=O)(=O)c2ccccc2)CCN1S(=O)(=O)c1ccccc1 (configuration not stated)	none
CCc1ccc(S(=O)(=O)Nc2cc(-c3c(O)ccc4ccccc34)c(O)c3ccccc23)cc1	Cy5 interf NS3h 0.78
Cc1nc(-c2ccccc2)nc2[nH]ccc(=O)c12	Cy5 interf NS3h 0.8
CCc1ccc(C(=O)CC2(O)C(=O)Nc3ccccc32)cc1 (configuration not stated)	none
CCOC(=O)c1c(NC(=O)c2ccc([N+](=O)[O-])cc2)sc2c1CCCCC2	none
O=C(NC(NC(=S)Nc1ccccc1[N+](=O)[O-])C(Cl)(Cl)Cl)c1ccco1 (configuration not stated)	Cy5 interf NS3h 0.7
CCOC(=O)c1sc(NN=C(C#N)C#N)c(C(=O)OCC)c1C	Cy5 interf NS3h 0.56
O=C(CSc1nc2ccccc2o1)c1ccc(-c2ccccc2)cc1	Cy5 interf NS3h 0.63
COc1cc(OC)c(C2NC(=O)NC(C)=C2C(=O)Nc2ccccc2C)cc1OC (configuration not stated)	none
O=C(Nc1ccccc1)Nc1nnc(SCc2ccc(F)cc2)s1	none
O=C(/C=C/c1ccccc1)Nc1ccccc1I	none
Cc1cccc(Nc2cc(C)c(C#N)c3nc4ccccc4n23)c1	none
O=C1C(Cl)=CC(=NS(=O)(=O)c2ccc(Cl)cc2)c2ccccc21	none
O=C1NC(=O)N(c2ccc(Cl)cc2)C(=O)/C1=C/c1cccs1	none
O=C(Nc1cccc(Cl)c1)Nc1nnc(-c2ccc(Cl)cc2Cl)s1	Cy5 interf NS3h 0.747
O=S(=O)(c1ccccc1C(O)(c1ccccc1)c1ccccc1)c1ccccc1C(O)(c1ccccc1)c1ccccc1	Cy5 interf NS3h 0.76
CC(C)CNC(=O)/C(=C/c1ccc(F)cc1)NC(=O)c1ccccc1	none
O=C(c1ccccc1)c1ccc(N2CCCCC2)cc1	none
C=CCN1C(=O)/C(=C\c2cc(Br)c(OCc3ccc(F)cc3)c(OC)c2)SC1=S	none
Cc1ccc(-c2noc(-c3ccc(I)cc3)n2)cc1	none
Cc1ccc(C(=O)O/N=C(/N)Cc2cccs2)cc1[N+](=O)[O-]	none
COC(=O)c1ccccc1NC(=O)COc1ccc(Br)cc1	none
COc1ccc(C2N(c3ccccc3)CCN2c2ccccc2)cc1O	Cy5 interf NS3h 0.753
O=C1/C(=C\c2ccc([N+](=O)[O-])cc2)SC(=S)N1c1cccc(C(F)(F)F)c1	none
COc1ccc(O)c(/C=N\n2cnnc2)c1	none
O=C1/C(=C/c2ccccc2OCc2ccc([N+](=O)[O-])cc2)SC(=S)N1c1ccccc1	Cy5 interf NS3h 0.75
O=C1NC(=O)N(c2ccccc2)C(=O)/C1=C\c1ccc(OCCOc2ccccc2)cc1	none
CC(Oc1ccc(Br)cc1)C(=O)N/N=C\c1ccccc1O (configuration not stated)	none
CCCS(=O)(=O)c1c(S(=O)(=O)CCC)c2ccccn2c1C(=O)c1ccc([N+](=O)[O-])cc1	none
COc1ccccc1OCC(=O)Nc1ccc(S(N)(=O)=O)cc1	none
Cc1cc(/C=N\n2cnnc2)c(C)n1C	none
O=C1S/C(=C\c2ccc(Br)o2)C(=O)N1c1ccc(Cl)c(Cl)c1	none
CCCCOc1ccc(S(=O)(=O)n2cnc3ccccc32)cc1	none
CCOc1ccc(NC(=O)CSc2nc3ccccc3[nH]2)cc1	none
O=C(Nc1nc2ccccc2n1Cc1ccc(Cl)cc1)c1ccccc1	Cy5 interf NS3h 0.74
Cc1ccc(NC(=O)COc2ccc3ccccc3c2)cc1	Cy5 interf NS3h 1.4
Cc1ccc(OCC(N)=O)c(Br)c1	none
CCCCNC(=O)/C(=C/c1ccc(C)o1)NC(=O)c1ccccc1	Cy5 interf NS3h 0.66
CCOc1ccc(N/C=C\C(=O)c2ccc3c(c2)OCO3)c([N+](=O)[O-])c1	none
CCCCOc1cccc(C(=O)Nc2cccc(-c3nc4ncccc4o3)c2)c1	none
CS(=O)(=O)N1CCN(Cc2ccccc2C(F)(F)F)CC1	Cy5 interf NS3h 0.55
COc1ccc2nc(NC(=O)COc3ccccc3Cl)sc2c1	none
COC(=O)c1ccc(/C=C2\C(=O)NC(=O)N(c3cc(C)cc(C)c3)C2=O)cc1	none
Cc1cccc(NCCC(=O)c2cccs2)c1C	Cy5 interf NS3h 0.78
COc1ccc(-c2c(C#N)c(N)c(C#N)c3c2CCCC3)cc1	none
O=C1c2c(Cl)c(Cl)c(Cl)c(Cl)c2C(=O)N1c1ncccn1	Cy5 interf NS3h 0.649
CCOc1ccc(/C=C2\C(=O)NC(=O)N(c3ccccc3C)C2=O)cc1Cl	none
Cc1ccc(C2CC(C(F)(F)F)n3ncc(C(=O)N4CCSCC4)c3N2)cc1 (configuration not stated)	Cy5 interf NS3h 0.49
O=C(NCCOc1ccc(F)cc1)c1cccc2ccccc12	none
O=C(Nc1cccc(C(F)(F)F)c1)c1nn2c(c1Br)NC(c1cccs1)CC2C(F)(F)F (configuration not stated)	none
COc1ccc(CNC(=O)C(=O)Nc2ccccc2C)cc1	none
O=C(NCCO)C(=O)NCc1ccccc1	none
C(=N/n1cnnc1)/c1cc2ccccc2[nH]1	Cy5 interf NS3h 0.74
CC(=O)c1cccc(NC(=O)Cn2cnc([N+](=O)[O-])n2)c1	none
COc1ccc2c(=O)cc(C(Cl)(Cl)Cl)oc2c1	Cy5 interf NS3h 0.65
CCOc1ccc(/C=C2\C(=O)NC(=O)N(c3ccc(Cl)cc3)C2=O)cc1Cl	none
O=C(O)c1ccc(NC(=O)c2ccc(Cl)c([N+](=O)[O-])c2)cc1	none
CCOc1cc(OCC)cc(C(=O)Nc2ccc(Cl)cc2Cl)c1	none
O=C(Nc1ccc(N2CCOCC2)cc1)c1cccc(Cl)c1Cl	Cy5 interf NS3h 0.67
O=C1N/C(=N\N=C/c2ccccc2O)SC1Cc1ccccc1 (configuration not stated)	none
Cc1ccc(S(=O)(=O)N2CCC(O)CC2C)cc1 (configuration not stated)	Cy5 interf NS3h 0.74
CCOc1ccc(NC(=O)c2ccc(S(=O)(=O)N(C)C)cc2)c([N+](=O)[O-])c1	Cy5 interf NS3h 0.572
COc1c(Cl)cc(C(=O)Nc2cccc(C(F)(F)F)c2)cc1Cl	Cy5 interf NS3h 0.53
Cc1ccc(OCc2nnc(NC(=O)Nc3cccc(Cl)c3)s2)cc1C	none
O=C(CCN1C(=O)/C(=C/c2ccc(F)cc2)SC1=S)Nc1ccc(F)c(Cl)c1	none
O=[N+]([O-])c1ccc(-c2cc(-c3ccc(I)cc3)n[nH]2)cc1	Cy5 interf NS3h 1.2
O=c1oc(-c2cccs2)nc2sc3c(c12)CCCCC3	none
COC(=O)c1cc(NC(=O)c2cccc(OC(C)C)c2)cc(C(=O)OC)c1	none
CC(C)OP(C)(=O)CN1CCCC1=O (configuration not stated)	none
Cc1ccc(OCC(=O)Nc2ccc3c(c2)OCCO3)c(Br)c1	none
